Entries with a potency or affinity are not part of this list. The source made the active and inactive calls.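 Rule for the calls: active = growth inhibitors whose fitted half-maximal dose is no more than twice the top valid dose; inconclusive = flat curve with 30 to 70% inhibition, or unreliable fit; inactive = the rest.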
Test: antimalarial activity against Dd2 parasites – SYBR Green fluorescence, erythrocytes, dry powder, set 2, dose response (AID 1159574)
Settings: P. falciparum Dd2 in erythrocytes, SYBR Green growth, 72 h; series mostly up to 21 µM

Row | Structure (SMILES) | outcome
1 | O=C(c1ccccc1F)N1CC(=O)N2[C@@H](CO)[C@@H](c3ccc(-c4cccnc4)cc3)[C@@H]2C1 | inactive
2 | O=C(c1ccccc1F)N1CC(=O)N2[C@@H](CO)[C@H](c3ccc(-c4cccnc4)cc3)[C@@H]2C1 | inactive
